Data published in PubChem BioAssay AID1159580 (chemical genetic matrix, 2015).
The campaign covered roughly 5,500 compounds. About 2,000 (36%) were called active. Not shown: some 18% with an inconclusive outcome. Rule as the data show it: active = normalized growth mostly below about 0.91 (no sharp cut-off); inconclusive = no clear call, values can overlap the other calls; inactive = mostly above about 0.92. The list shows a part of the results.

Test: chemical genetic growth profiling, strain panel (AID 1159580);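 also: tested at 20 µM; growth read once vehicle control cultures reached saturation at 30 °C; 1 = growth at the plate median or of vehicle wells; lower values mean less growth of the strain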
Settings: growth OD

Measured: normalized growth

CC(C)(C)OC(=O)N1CCC(C(N)=O)CC1
inactive: S. cerevisiae deletion strains, locus YAL013W, strain DEP1, stronger effect = lower value 0.997 | S. cerevisiae deletion strains, locus YBR229C, strain ROT2, stronger effect = lower value 1.01 | S. cerevisiae deletion strains, locus YCL061C, strain MRC1, stronger effect = lower value 1.02 | S. cerevisiae deletion strains, locus YDL101C, strain DUN1, stronger effect = lower value 1.01 | S. cerevisiae deletion strains, locus YDR150W, strain NUM1, stronger effect = lower value 1.01 | S. cerevisiae deletion strains, locus YEL061C, strain CIN8, stronger effect = lower value 1.01 | S. cerevisiae deletion strains, locus YGR078C, strain PAC10, stronger effect = lower value 1.01 | S. cerevisiae deletion strains, locus YHR030C, strain SLT2, stronger effect = lower value 1.08 | S. cerevisiae deletion strains, locus YHR087W, strain rtc3, stronger effect = lower value 1.01 | S. cerevisiae deletion strains, locus YJR043C, strain POL32, stronger effect = lower value 1.01 | S. cerevisiae deletion strains, locus YJR075W, strain HOC1, stronger effect = lower value 1.01 | S. cerevisiae deletion strains, locus YLR039C, strain RIC1, stronger effect = lower value 1.04 | S. cerevisiae deletion strains, locus YLR058C, strain SHM2 (second series), stronger effect = lower value 1.01 | S. cerevisiae deletion strains, locus YLR085C, strain ARP6, stronger effect = lower value 1.02 | S. cerevisiae deletion strains, locus YLR262C, strain YPT6, stronger effect = lower value 1.07 | S. cerevisiae deletion strains, locus YML094W, strain GIM5, stronger effect = lower value 1.03 | S. cerevisiae deletion strains, locus YMR219W, strain ESC1, stronger effect = lower value 1.01 | S. cerevisiae deletion strains, locus YMR263W, strain SAP30, stronger effect = lower value 1.02 | S. cerevisiae deletion strains, locus YMR307W, strain GAS1, stronger effect = lower value 1.04 | S. cerevisiae deletion strains, locus YNL153C, strain GIM3, stronger effect = lower value 1.01 | S. cerevisiae deletion strains, locus YNL298W, strain CLA4 (second series), stronger effect = lower value 1.03 | S. cerevisiae deletion strains, locus YNL322C, strain KRE1, stronger effect = lower value 1.02 | S. cerevisiae deletion strains, locus YNR030W, strain Alg12, stronger effect = lower value 1.03 | S. cerevisiae deletion strains, locus YPL055C, strain LGE1, stronger effect = lower value 1.01 | S. cerevisiae deletion strains, locus YPL241C, strain CIN2, stronger effect = lower value 1.03 | S. cerevisiae deletion strains, locus YPR135W, strain CTF4, stronger effect = lower value 0.974 | S. cerevisiae strains, strain wild type, stronger effect = lower value 1.02
